About 83,000 compounds went through this panel and 20% of them were active in at least one assay; those are over-represented in the sample as a whole.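 Step 1: grow cells in 96-well plates. Step 2: add test compound at a single concentration. Step 3: incubate 48 h. Step 4: record percent growth.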 Unmarked numbers belong to inactive results. The source made the active and inactive calls. Rule for the calls: active = growth percent below 10; inactive = the rest.
tested on: SR leukemia; assay: NCI-60 one-dose screen, 48 h (100 = growth as untreated, 0 = no growth, -100 = all killed); details: 10 µM

SMILES	growth
CCOC(=O)C1=C(N)N(c2ccccc2)C2=C(C(=O)CC(C)(C)C2)C1c1ccc(Cl)cc1 (stereo not drawn)	13.1%
Brc1ccc(N/N=C/c2c[nH]c3ccccc23)nc1	2.45% (active)
C=CCn1c(SCC(=O)Nc2ccc(C(=O)/C=C/c3ccccc3)cc2)nnc1-c1c[nH]c2ccccc12	31.4%
C/C(=C\CSc1ccccc1C(=O)O)CCCC(C)CCCC(C)CCCC(C)C (stereo not drawn)	18.7%
COc1cc2c(cc1OC)/C(=C\c1sc(Nc3ccc(O)cc3)nc1O)C(C(=O)O)=N2	17%
COc1ccc(Nc2nc(N)n(Cc3cccc(Br)c3)n2)cc1	12.6%
CC[C@]12C=CCN3CC[C@@]4(c5cc(C#CCNc6ccc(C)c(Nc7nccc(-c8cccnc8)n7)c6)c(OC)cc5N(C)[C@H]4[C@@](O)(C(=O)OC)[C@@H]1OC(C)=O)C32 (stereo partly drawn)	21.3%
O=S(=O)(Nc1ncccn1)c1ccc(-n2c(-c3ccc(Br)cc3)nc(-c3ccccc3)c2-c2ccccc2)cc1	45.2%
Cc1ccc2nc(COc3ccc(C(=O)NNC(=S)NC(=O)c4ccccc4)cc3)[nH]c2c1	25.8%
N#Cc1c(NC(=O)c2ccc(C(F)(F)F)c(Cl)c2)sc2c1CCC(=O)C2	-11.8% (active)
CN1CCN(c2ccc(C(=O)/C=C/c3cc(C(F)(F)F)ccc3Cl)cc2)CC1	1.37% (active)
CN1CCN(Cc2ccc(C(=O)Nc3cccc(Nc4ccc5c(O)cccc5n4)c3)cc2C(F)(F)F)CC1	4.88% (active)
CC(C)(C)c1ccc(NCc2cn(-c3ccc(C(=O)O)cc3)nc2-c2ccc(C#N)cc2)cc1	5.39% (active)
CCOc1ccc(/C=N/NC(=O)Cn2nc(Cc3ccc([N+](=O)[O-])cc3)c3onc(C)c3c2=O)cc1	62.7%

tested on: RPMI-8226 leukemia; assay: as above; details: 10 µM

SMILES	growth
N#Cc1ccc(-c2nn(-c3ccc(C(=O)O)cc3)cc2CNc2ccc(Oc3ccccc3)cc2)cc1	22.4%
COc1cc2c(cc1OC)CN(CCCCOc1cc(O)c3c(=O)cc(-c4ccccc4)oc3c1)CC2	24.1%
Cc1cc(=O)oc2cc(OCCCCOc3ccc(/C=C/C(=O)Nc4ccc(F)c(Cl)c4)cc3)ccc12	92.6%
COc1ccc(CN2[C@@H](C(=O)NCc3ccc(C(=O)NO)cc3)Cc3c([nH]c4ccccc34)[C@@H]2C2CC2)cc1	19.3%
COC(=O)c1c(C(=O)OC)c2n(c1C)[C@@H]([C@@H](C)[C@H]1CC[C@H]3[C@@H]4CCC5=CC(=O)CC[C@]5(C)[C@H]4CC[C@]13C)SC2	-11.5% (active)
O=C1CCC(N2Cc3cc(CC(=O)Nc4ccc(N5CCCCC5)cc4)ccc3C2=O)C(=O)N1 (stereo not drawn)	66.4%
Cn1cc(-c2cc(N)n3nc(-c4c[nH]c5ccc(Br)cc45)cc3n2)c2cc(Br)cnc21	-6.39% (active)
COc1ccc(C(=O)CSc2nnc(-c3c[nH]c4ccccc34)n2-c2ccccc2)cc1	72.7%
CC(C)C1=C[C@@]23CC[C@@H]4[C@](C)(CCC[C@]4(C)C(=O)NCc4ccccc4)[C@H]2C[C@@H]1[C@H]1C(=O)CCC(=O)[C@H]13	40.4%
Nc1nc(Nc2ccccc2)nn1Cc1c(Cl)cccc1Cl	27.1%
Cc1ccc2nc(COc3ccc(C(=O)NNC(=S)NCCc4ccccc4)cc3)[nH]c2c1	87.7%
COc1cc2c3c(n(CCCn4ccnc4)c(=O)c2cc1OC)-c1nc2c(cc1C3=O)OCO2	44.3%
Cc1ccc(/C(N)=N/c2sc(-c3ccccc3)nc2-c2ccccc2)cc1	59.9%
Cc1cccc(NC(=O)CSc2nc3ccc(F)cc3c(=O)n2-c2ccc(Cl)cc2)c1C	88.1%
CCCn1c(=O)c2[nH]c(-c3ccc(OCc4nc5ccc(C)cc5[nH]4)cc3)nc2n(CCC)c1=O	29.3%
O=S(=O)(Nc1ncccn1)c1ccc(-n2c(-c3ccccc3)nc(-c3ccccc3)c2-c2ccccc2)cc1	71.1%
Cc1ccc(C(=O)NNC(=O)CSc2nc3ccccc3c(=O)[nH]2)cc1	105%
COc1cc(OC(F)(F)F)ccc1C(=O)Nc1sc2c(c1C#N)CCC(=O)C2	51.7%
COc1ccc(C(=O)Nc2sc3c(c2C#N)CCC(=O)C3)cc1C(F)(F)F	4.37% (active)

Reference: PubChem BioAssay (NCI)
